{
  "source": "ChEMBL document CHEMBL3988442",
  "about": "“University of Dundee, Small-Polar-MMV Screening Library” (2021)",
  "note": "Among all 67,000 compounds or so, about 300 (0.45%) showed an effect of 50% or more. What follows is part of a selection rich in strong results, with near analogues and random picks from the rest.",
  "data": [
    {"target": "Polyketide synthase Pks13 (Mycobacterium tuberculosis (strain ATCC 25618 / H37Rv)) (UniProt I6X8D2)", "sequence (I6X8D2 whole entry)": "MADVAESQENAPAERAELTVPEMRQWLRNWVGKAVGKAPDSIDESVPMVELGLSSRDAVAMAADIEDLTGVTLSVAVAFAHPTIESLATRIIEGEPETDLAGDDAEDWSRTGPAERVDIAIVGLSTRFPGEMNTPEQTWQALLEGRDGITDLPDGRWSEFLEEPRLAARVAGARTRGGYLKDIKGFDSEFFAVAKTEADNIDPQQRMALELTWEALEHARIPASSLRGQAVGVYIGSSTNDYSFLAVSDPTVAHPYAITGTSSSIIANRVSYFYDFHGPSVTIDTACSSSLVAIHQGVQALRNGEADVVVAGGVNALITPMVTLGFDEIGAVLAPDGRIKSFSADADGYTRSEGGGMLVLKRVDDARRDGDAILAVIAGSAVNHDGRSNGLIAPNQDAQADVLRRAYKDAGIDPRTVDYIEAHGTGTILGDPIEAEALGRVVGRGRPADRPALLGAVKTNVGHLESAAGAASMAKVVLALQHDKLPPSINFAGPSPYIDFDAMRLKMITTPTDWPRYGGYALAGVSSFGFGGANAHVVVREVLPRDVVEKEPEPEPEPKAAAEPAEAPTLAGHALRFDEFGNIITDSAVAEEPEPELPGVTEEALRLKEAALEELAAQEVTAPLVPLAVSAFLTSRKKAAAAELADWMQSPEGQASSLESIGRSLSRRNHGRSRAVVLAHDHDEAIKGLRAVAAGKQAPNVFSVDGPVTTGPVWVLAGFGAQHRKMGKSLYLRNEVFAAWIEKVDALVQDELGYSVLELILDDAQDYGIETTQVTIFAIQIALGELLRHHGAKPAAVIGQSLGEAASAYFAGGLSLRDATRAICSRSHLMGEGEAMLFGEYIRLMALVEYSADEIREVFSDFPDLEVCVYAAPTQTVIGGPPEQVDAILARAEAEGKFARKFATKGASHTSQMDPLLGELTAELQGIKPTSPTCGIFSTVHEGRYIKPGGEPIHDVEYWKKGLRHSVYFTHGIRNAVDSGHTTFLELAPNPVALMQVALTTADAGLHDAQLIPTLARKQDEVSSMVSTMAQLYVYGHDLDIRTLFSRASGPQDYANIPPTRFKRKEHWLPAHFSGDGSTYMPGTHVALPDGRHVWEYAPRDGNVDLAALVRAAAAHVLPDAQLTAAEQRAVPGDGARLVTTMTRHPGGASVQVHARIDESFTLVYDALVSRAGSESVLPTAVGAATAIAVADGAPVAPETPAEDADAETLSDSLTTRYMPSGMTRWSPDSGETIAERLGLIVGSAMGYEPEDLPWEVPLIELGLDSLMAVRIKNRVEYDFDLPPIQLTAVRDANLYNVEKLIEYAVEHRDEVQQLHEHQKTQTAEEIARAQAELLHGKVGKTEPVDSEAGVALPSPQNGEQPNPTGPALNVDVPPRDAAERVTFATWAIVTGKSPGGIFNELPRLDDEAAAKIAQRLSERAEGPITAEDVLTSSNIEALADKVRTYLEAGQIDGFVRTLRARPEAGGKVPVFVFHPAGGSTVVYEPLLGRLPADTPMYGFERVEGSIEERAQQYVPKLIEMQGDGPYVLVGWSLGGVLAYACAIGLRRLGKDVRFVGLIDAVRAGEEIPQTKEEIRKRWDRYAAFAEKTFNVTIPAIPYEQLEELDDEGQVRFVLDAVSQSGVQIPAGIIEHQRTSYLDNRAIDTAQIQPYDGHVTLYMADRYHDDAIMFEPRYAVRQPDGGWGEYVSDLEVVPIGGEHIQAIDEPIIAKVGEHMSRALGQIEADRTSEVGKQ", "assay": "Mycobacterium tuberculosis Polyketide synthase 13 Thioesterase (PKS13)", "format": "functional", "design": "scale not given: in the data most compounds retested in dose-response had high values", "details": "30 µM", "units": {"Percent Effect": "%"}, "values": [
      {"smiles": "COc1cccc(N2CCN(C(=O)C(C)Oc3ccccc3)CC2=O)c1", "note": "(centres undefined)", "Percent Effect": -5.21},
      {"smiles": "CN(C)[C@H]1C[C@@H](Cc2cc(CO)on2)C1(C)C", "Percent Effect": -32.8},
      {"smiles": "Cn1ncc2c1CN(Cc1cccnc1)CC2COCC1CC1", "note": "(centres undefined)", "Percent Effect": 60.5},
      {"smiles": "c1cncc(CN2CCN3C[C@H](Oc4cncnc4)C[C@H]3C2)c1", "Percent Effect": 0.84},
      {"smiles": "CN(C)[C@@H]1CN(C(=O)Cc2cccc(F)c2)[C@@H]2CCCO[C@H]12", "Percent Effect": -3.8},
      {"smiles": "CCc1noc(CN(CCC2CCCCC2)CC(N)=O)n1", "Percent Effect": 6.76},
      {"smiles": "COC(=O)Cn1cccc(S(=O)(=O)N2CCC(C)CC2)c1=O", "Percent Effect": 50.5},
      {"smiles": "COc1ccc2nc(C[C@@H]3C[C@@H](C(C)C)[C@H](CN)C=C3C)[nH]c2n1", "Percent Effect": 56.2},
      {"smiles": "CC[C@H](C)[C@H](N)C(=O)Nc1nc(-c2cnc(N(C)CCO)nc2)cs1", "Percent Effect": 27.2},
      {"smiles": "NC(=O)c1ccccc1-n1cc(-c2cccc(C(=O)O)c2)cn1", "Percent Effect": 61.5},
      {"smiles": "Cc1ccc(N2C[C@H]3CCC[C@@H](CN(C)C)[C@H]3C2)nn1", "Percent Effect": -24.5},
      {"smiles": "O=C(c1cnccn1)N1CCN2C[C@H](Oc3cccnc3)C[C@H]2C1", "Percent Effect": -12.6},
      {"smiles": "O=C(NC[C@H]1C[C@@H]2CN(C(=O)c3ccno3)C[C@@H]2O1)C1CCC1", "Percent Effect": -26.6},
      {"smiles": "CCCN1CCN(C(=O)c2ccc(Cl)cn2)[C@H]2CS(=O)(=O)C[C@H]21", "Percent Effect": 5.71},
      {"smiles": "O=C(c1ccccc1)N1C[C@@H]2CC[C@H](C1)N(S(=O)(=O)c1cccnc1)C2", "Percent Effect": -34.5},
      {"smiles": "NC(=O)c1cc(-n2cc(-c3cccc(C(=O)O)c3)cn2)cs1", "Percent Effect": -18.4},
      {"smiles": "CN(C)C(=O)N1CC[C@]2(O)CCN(C(=O)c3ccc(C#N)nc3)C[C@@H]2C1", "Percent Effect": -13.4},
      {"smiles": "Cc1cc(-c2cnc(NC3CCCCC3)nc2-c2ccco2)on1", "Percent Effect": 15},
      {"smiles": "CNC(=O)[C@H]1C[C@@H]2CN(C(=O)c3ccccn3)C[C@@H]2N1S(C)(=O)=O", "Percent Effect": -6.49},
      {"smiles": "c1cc(CN2C[C@H](OCC3CCOCC3)[C@H]3COC[C@H]32)cs1", "Percent Effect": 1.55},
      {"smiles": "COc1ccc2c(C(=O)N(C)C)cc(-c3cnc(N)nc3)nc2c1", "Percent Effect": 75.3},
      {"smiles": "O=C(c1cnc2c(cnn2C2CCCC2)c1)N1CCN(CCO)CC1", "Percent Effect": 90.8},
      {"smiles": "CC(NC(=O)COCC(F)(F)F)c1nnc2n1CCCCC2", "note": "(centres undefined)", "Percent Effect": -15.5},
      {"smiles": "COc1cc(/C=C/c2ncc(C(=O)O)s2)cc(Cl)c1OC", "Percent Effect": 16.6},
      {"smiles": "O=C1CC(c2ccc(F)cc2)c2snc(C(=O)O)c2N1", "note": "(centres undefined)", "Percent Effect": -1.41},
      {"smiles": "CC(=O)N1C[C@H](NC(=O)c2cscn2)[C@@H]2OCCC[C@@H]21", "Percent Effect": -14.1},
      {"smiles": "COc1cccc(-c2cc(NCCO)nc3[nH]ccc23)n1", "Percent Effect": 7.17},
      {"smiles": "CCc1cnc(N2C[C@H]3C[C@H](C(=O)N(C)C)[C@@H](C2)O3)nc1", "Percent Effect": -7.42},
      {"smiles": "O=C([C@@H]1COC[C@H]2CN(C3CCOCC3)C[C@H]21)N1CCCCO1", "Percent Effect": 3.42}
    ]}
  ]
}
